From PubChem BioAssay AID620 (Sanford-Burnham Center for Chemical Genomics, 2007) come the findings set out here.

The whole screen tested about 87,000 compounds, of which about 360 (0.41%) were called active. Cut-off read from the data, not from the text of the source: active = cytotoxicity above about 50%; inactive = the rest. What follows is part of a selection rich in actives, with near analogues and random picks from the rest.

A short description of the assay: HT1080 cell viability loss – fluorescence readout (AID 620).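 Note: cells exposed to compound overnight then 4 h with Alamar Blue; 0% = vehicle DMSO and 100% = killing control.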 The following applies: at 10 µM, active compounds read high.
Consider `COC(=O)C[C@]1(C(=O)OC)CN(C#N)N(c2ccc(Cl)cc2)C12c1ccccc1-c1ccccc12`, for which the cytotoxicity is 93.9% (active). With `COC(=O)[C@@H]1[C@@H](C(=O)OC)C2(c3ccccc3-c3ccccc32)N(c2ccc(Cl)cc2)N1C#N`, the cytotoxicity was 2.6% (inactive).

As for `Cc1nc2c(=O)n(C)c(=O)nc-2n(C)n1`, the cytotoxicity is 103% (active).

As to `CCCN1CC(C)C(OC(C)=O)(c2ccccc2)CC1C` (stereo not given), the cytotoxicity was 1.2% (inactive). For `COc1ccc(CCNC(C)CCc2ccc(OC)cc2)cc1` (stereo not given), the cytotoxicity is -9.1% (inactive).

On to `C[C@H]1CCCC(=O)CCC/C=C/c2cc(O)cc(O)c2C(=O)O1`, for which the cytotoxicity is -0.7% (inactive).

For `CC1=CC(=C2C(=O)NC(=S)NC2=O)C=C(C(F)(F)F)N1C`, the cytotoxicity was 1.5% (inactive).

Consider `C[C@H]1CCC[C@@H](O)CCC/C=C/c2cc(O)cc(O)c2C(=O)O1`, for which the cytotoxicity is 12.8% (inactive). With `CCOC(=O)C1SC2(C(F)F)CC1(O)c1c(c(OC)c3occc3c1OC)O2` (stereo not given), the cytotoxicity was 5.2% (inactive).

In the case of `COc1ccccc1N1C(=O)NC(=O)C(CCc2ccncc2)(CCc2ccncc2)C1=O`, the cytotoxicity was -6.4% (inactive). Take `CCOC(=O)C1C(=O)NC23CCCC2C1c1ccccc1O3` (stereo not given): the cytotoxicity is 13.5% (inactive). Turning to `CCOC(=O)c1c(C)n(CCN2CCN(C)CC2)c2ccc(OC)cc12`, the cytotoxicity is 9.6% (inactive).

In the case of `O=c1c2ccccc2[nH]c(=S)n1-c1ccc2c(c1)OCO2`, the cytotoxicity is -0.8% (inactive). In the case of `COc1cccc(OC)c1C1=NCC(=O)Nc2c1oc1ccc(Br)cc21` it was 64.8% (active); in that of `O=C(CN1C2CCC1CC(O)(c1cccnc1)C2)Nc1ccc2c(c1)OCO2` (stereo not given), 2.5% (inactive). As for `c1cc2n(c1)-c1c(ccc3c1OCO3)CNC2c1ccc2c(c1)OCO2` (stereo not given), the cytotoxicity is 3.4% (inactive). In the case of `OC1(CN2CCOCC2)C2CC3CC(C2)CC1C3` (stereo not given) it was -20.1% (inactive); in that of `CCN(CC)c1ccc(N=Cc2c(O)n(-c3ccc(OC)cc3)c(=O)[nH]c2=O)cc1`, 0.4% (inactive); in that of `COC(=O)C1CN(C#N)N(c2ccc(Cl)cc2)C12c1ccccc1-c1ccccc12` (stereo not given), 84.3% (active).

`O=C1CN=C(c2ccccc2)c2oc3ccc(Br)cc3c2N1`: the cytotoxicity was 8.1% (inactive). In the case of `CC(=O)Nc1ccc(S(=O)(=O)NC(CC(=O)N2CCC3(CC2)OCCO3)C(C)C)cc1` (stereo not given) it was 4.2% (inactive). For `CCC(=NC1CC1)c1c(O)n(C2CCCCC2)c(=O)[nH]c1=O`, the cytotoxicity was 15.1% (inactive). In the case of `C=CCn1c(O)c(C=NCCCOc2ccc(CC)cc2)c(=O)[nH]c1=S` it was -6.1% (inactive). For the molecule `COc1ccc(C2NCc3ccc4c(c3-n3cccc32)OCO4)cc1O` (stereo not given), the cytotoxicity is 67.8% (active). `O=C1CC(N2CCC(n3c(=O)[nH]c4ccccc43)CC2)C(=O)N1c1ccc(F)cc1` (stereo not given): the cytotoxicity is 2% (inactive). For `CCCCn1c(=O)c(C(=O)NCc2ccncc2)c(O)c2ccccc21`, the cytotoxicity is 4.9% (inactive).

With `CCC(=Nc1ccc2c(c1)CCC2)c1c(O)n(C2CCCCC2)c(=O)[nH]c1=O`, the cytotoxicity was -1.6% (inactive).

`COc1ccc(C2NCc3ccc4c(c3-n3cccc32)OCO4)cc1OC` (stereo not given): the cytotoxicity is -2.8% (inactive).

Take `Cc1cccc(-n2c(O)c(C=NCCCN3CCOCC3)c(=O)[nH]c2=O)c1C`: the cytotoxicity is -0.3% (inactive). In the case of `COC(=O)CC1NC2CCCCC2NC1=O` (stereo not given) it was 3.2% (inactive); in that of `CC(C)CCP(=O)(O)c1ccccc1`, 0.8% (inactive).

For `O=C(Nc1ccc(Cl)cc1)Nc1nccs1`, the cytotoxicity is 61.1% (active). On to `C[C@H]1CCC/C=C/C2C[C@H](O)CC2[C@H](O)/C=C/C(=O)O1` (stereo not given in full), for which the cytotoxicity is 83.3% (active).

As to `COc1ccc(C2C(C(=O)N3CCC4(CC3)OCCO4)c3cc(OC)c(OC)cc3C(=O)N2C)cc1` (stereo not given), the cytotoxicity was -12.7% (inactive). For the molecule `CC(=O)c1cccc(NC2=NCC(C)S2)c1` (stereo not given), the cytotoxicity was 1.4% (inactive). In the case of `CON(C)C(=O)Nc1ccc(Cl)cc1` it was 1.8% (inactive). As to `CCC(=NCCc1c[nH]c2ccccc12)c1c(O)n(C)c(=O)n(C)c1=O`, the cytotoxicity was 3.2% (inactive). In the case of `CCOP(=O)(C#CC(C)(C)C)C(O)(c1ccccc1)C(F)(F)F` (stereo not given), the cytotoxicity was 6.8% (inactive).

`O=c1[nH]c2ccccc2n1C1CCN(CCCC(c2ccc(F)cc2)c2ccc(F)cc2)CC1`: the cytotoxicity is 91.3% (active).

Consider `O=C1CC(N2CCC(n3c(=O)[nH]c4ccccc43)CC2)C(=O)N1Cc1ccccc1` (stereo not given), for which the cytotoxicity was 13.4% (inactive).
